Source: PubChem BioAssay
HT1080NT lethal – kills 2HG-producing HT-1080-NT fibrosarcoma cells. HT-1080-NT fibrosarcoma viability, CellTiter-Glo ATP luminescence, 48 h. Potency, µM (series often up to 46.1 µM), inactives show top-dose activity, negative = less viability, hits mostly cytotoxic. actives 1.6% (n = 360,000). AID 686970;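 further: NT is the 2HG producing partner of a matched IDH1 knockdown line; potency means the concentration at half of the fitted maximal effect; 0% = DMSO-treated cells and -100% = media-only wells without cells; nearly all actives have a fitted effect of over 55% in size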
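HT-1080-NT; 750 cells/well; 5% FBS RPMI; 48 h compound, 37 degrees C; CellTiter-Glo luminescence; curve fitting and curve-class assignment.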
12-LOX inh – blocks human arachidonate 12S-lipoxygenase | actives 1.1% (n = 580,000) | purified 12hLO, xylenol orange hydroperoxide absorbance | AID 1671190 | Potency, µM (titrated, usually from 108 µM), for inactives: at the top dose activity change, negative = inhibition, hits mostly inhibitors; further: potency means the concentration at half of the fitted maximal effect
Target sequence (P18054 whole entry, looked up): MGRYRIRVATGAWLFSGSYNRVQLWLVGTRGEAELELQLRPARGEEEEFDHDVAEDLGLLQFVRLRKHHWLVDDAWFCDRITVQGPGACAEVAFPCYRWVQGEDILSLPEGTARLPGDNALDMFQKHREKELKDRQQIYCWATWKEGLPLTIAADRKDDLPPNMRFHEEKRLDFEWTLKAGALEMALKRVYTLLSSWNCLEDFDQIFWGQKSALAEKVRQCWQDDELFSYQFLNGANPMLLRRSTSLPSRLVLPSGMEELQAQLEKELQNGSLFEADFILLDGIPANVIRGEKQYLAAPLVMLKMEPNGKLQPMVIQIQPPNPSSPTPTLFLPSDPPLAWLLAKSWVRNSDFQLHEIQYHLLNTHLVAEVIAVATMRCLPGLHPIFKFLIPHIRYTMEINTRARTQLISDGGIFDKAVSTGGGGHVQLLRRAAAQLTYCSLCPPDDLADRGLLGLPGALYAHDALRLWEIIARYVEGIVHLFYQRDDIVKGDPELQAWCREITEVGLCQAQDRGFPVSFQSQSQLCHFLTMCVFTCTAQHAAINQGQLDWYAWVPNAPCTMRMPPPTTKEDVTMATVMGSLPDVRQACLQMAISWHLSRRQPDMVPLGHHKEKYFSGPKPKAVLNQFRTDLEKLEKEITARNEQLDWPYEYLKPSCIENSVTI
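Hydroperoxide product was detected by ferrous iron/xylenol orange as the 573 to 405 nm absorbance ratio. Arachidonic acid at 40 uM (final) was turned over for 30 min at room temperature by 150 nM human 12hLO, pH 7.0 Hepes buffer, after 15 min compound preincubation.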
TDP1 cell noCPT – qHTS for Inhibitors of human tyrosyl-DNA phosphodiesterase 1 (TDP1): qHTS in cells in absence of CPT | DT40 Tdp1-/- hTDP1 cells, no CPT, ATP luminescence, 48 h | Potency, µM (titrated, usually from 46.2 µM), for inactives: at the highest dose activity change, negative = growth inhibition, usual class: inhibitors | actives 15% (n = 420,000) | AID 686978, 2013; further: potency means the concentration at half of the fitted maximal effect; nearly all actives have a fitted effect of over 55% in size
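Growth kinetics read by CellTiter-Glo luminescence after ≥48 hr at 37 °C. Cells: DT40 Tdp1-/- stably carrying human TDP1, 400 per well, compound exposure in the absence of CPT (DMSO vehicle).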
TDP1 cell CPT – growth inhibition of DT40 Tdp1-/-;hTDP1 cells with camptothecin (screen for TDP1 inhibitors). AID 686979. chicken DT40 Tdp1-/-;hTDP1 cells + 20 nM CPT, ATP luminescence, 48 h. Potency, µM (highest dose often 46.2 µM), for the others: top-dose activity change, negative = growth inhibition, most hits filed as inhibitors. actives 12% (n = 420,000); further: potency means the concentration at half of the fitted maximal effect; nearly all actives have a fitted effect of over 55% in size
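Chicken DT40 Tdp1-/- cells stably complemented with human TDP1 were seeded at 400 cells/well in medium containing 20 nM camptothecin, exposed to pin-transferred compounds, and grown at 37 °C for at least 48 hr. Viability was read as ATP luminescence.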
HT1080 IDH1KD tx – HT-1080 IDH1 knockdown cell toxicity (counter line). actives 2% (n = 360,000). AID 686971. HT-1080 IDH1 knockdown viability, ATP luminescence, 48 h. Potency, µM (top dose mostly 46.1 µM), for the others: top-dose activity, negative = toxicity, most hits filed as cytotoxic;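 further: potency means the concentration at half of the fitted maximal effect; 0% = DMSO wells and -100% = cell-free medium wells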
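IDH1KD HT-1080 cells, 750/well, RPMI + 5% FBS; compound pinned after 2 h settling; 48 h, 37 °C; CellTiter-Glo luminescence; % activity normalised to DMSO and no-cell wells; curves fitted, classed by r2 and efficacy.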
IL1B secr inh – blocks inflammasome-driven IL-1 beta release | THP-1 LPS/ATP IL-1B secretion, AlphaLISA, 16 h; active compounds read low | activity change, % at 57.5 µM | actives 4.7% (n = 360,000) | AID 743279; in the data active means activity change below about -50%; inconclusive means mostly about -30% to -49%
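THP-1 cells pretreated 1 hr with compounds (up to 57.5 uM final), then stimulated with LPS (250 ng/mL final) plus ATP (1.25 mM final); secreted IL-1B measured by AlphaLISA after 16 hr, decreased signal indicating inhibition.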
* = called active by the depositor; i = inactive; ? = inconclusive; . = not tested or not shown; ! = a repeat was not active; [ ] = another dose, or the depositor's remark. This excerpt belongs to a sample that is enriched for hits. Unless noted, the call rests on the fitted dose curve; in most records, active means well fitted curve in the direction sought with a large enough effect; inconclusive means small, poorly fitted or top-dose-only effect, or another doubt; inactive means no such curve, though single readings can be large; an effect the other way counts as inactive or inconclusive. Unless noted, on the % scale 0 is the no-effect control and ±100 the full control effect.

SMILES | HT1080NT lethal | 12-LOX inh | TDP1 cell noCPT | TDP1 cell CPT | HT1080 IDH1KD tx | IL1B secr inh
Cc1cc(C)c(C)c(S(=O)(=O)N2CCNCC2)c1C | -21% | 12% | -28% | -13% | -15% | 0
COC(=O)c1ccc(NC(=O)CC2C(=O)N(c3cccc(F)c3)C(=O)N2CC(C)C)cc1 (configuration not stated) | . | -30% | 13µM* | 21µM* | . | .
COc1ccccc1NS(=O)(=O)c1cc(NC(=O)c2sc3cc(Cl)ccc3c2Cl)ccc1C | 23% | -6% | ? | ? | 9% | 24
COCCOC1CCN(C(=O)C2CCC(=O)N(CCc3ccccc3)C2)CC1 (configuration not stated) | -4% | 15% | -9% | -12% | -4% | i
CCCc1nnc(NC(=O)Nc2ccc(OC)cc2)s1 | 12% | 0% | -22% | -20% | 19% | -3
O=C(c1nnc(COc2ccc(F)c(F)c2)n1-c1ccccc1)N1CCC[C@@H]1C(c1ccccc1)c1ccccc1 | . | -5% | . | . | . | .
O=C(N/N=C/c1cccc2ccccc12)c1cccs1 | -2% | . | ? | 26µM* | -23% | 51
COc1ccc(Br)cc1CN(C)C(=O)c1cnc(C)cn1 | -13% | 0% | 7% | 0% | -1% | 33
O=C(NCC(c1ccco1)N1CCCCC1)c1ccc(COc2ccc(Cl)cc2)cc1 (configuration not stated) | 18µM* | ? | 13µM* | 21µM* | ? | -75*
O=C(O)CC(NC(=O)C(c1ccccc1)c1ccccc1)c1cccc([N+](=O)[O-])c1 (configuration not stated) | 10% | 0% | 1% | 7% | -1% | 41
CC(=O)c1ccc(NC(=O)CSc2nc(N3CCOCC3)nc(N3CCOCC3)n2)cc1 | -8% | 17% | -17% | -21% | -8% | -7
Nc1nc(=S)[nH]c2n[nH]nc12 | . | . | 3.5µM* | 4.5µM* | . | .
O=C(c1cccn1-c1nnc(N2CCCC2)s1)N1CCN(c2ccc(F)cc2)CC1 | . | -3% | 18µM* | 16µM* | . | .
Cc1ccc2cc(CN(Cc3ccc4c(c3)OCO4)Cc3nnnn3Cc3ccco3)c(=O)[nH]c2c1C | -19% | 13µM* | 23µM* | ? | -6% | 0
COCC1CN(C)CC12CCN(C(=O)CCc1ccc(OC)cc1)CC2 (configuration not stated) | . | 27% | . | . | . | .
COC(=O)c1ccccc1NC(=S)NC(=O)c1cccc2ccccc12 | -3% | 32µM* | ? | 16µM* | -6% | 11
CC1(C(=O)Nc2ccc(F)c(Cl)c2)Cc2c(-c3cccc(C(F)(F)F)c3)ccnc2O1 (configuration not stated) | ? | ? | ? | ? | ? | -21
CN(C)CCNC(=O)c1cc2sc3ccccc3c2s1 | 21µM* | -17% | 23µM* | ? | 23µM* | -71*
Cc1nnn2c(C(=O)N(C)C)cccc12 | . | 82%[176 µM] | . | . | . | .
Cn1ccsc1=NC(=O)c1ccc([N+](=O)[O-])o1 | -19% | -24% | ? | 18µM* | -21% | -29
Cc1ccc(-n2ncc3c(=O)n(CC(=O)N(C(C)C)C(C)C)cnc32)cc1 | 5% | 0% | 3% | -3% | 5% | 14
O=C(c1c(F)c(F)c(F)c(F)c1F)N1CCN(c2cccc(C(F)(F)F)c2)CC1 | ? | 0% | 18µM* | ? | ? | -4
CC(=O)OCCCNc1cc(Sc2ccc(Cl)cc2)c2nonc2c1[N+](=O)[O-] | -1% | ? | 3.7µM* | 2.1µM* | 0% | ?
CC(C)(C)C(=O)/C(=C/c1ccc(Cl)cc1)n1cncn1 | 16µM* | 0% | 5.2µM* | 5.8µM* | -22% | -97*
COc1ccc(-c2cc3c(c4c2ccn4C)C2CCC3C2)cc1OC (configuration not stated) | ? | -37% | 26µM* | ? | -27% | -23
SMILES | HT1080NT lethal | 12-LOX inh | TDP1 cell noCPT | TDP1 cell CPT | HT1080 IDH1KD tx | IL1B secr inh
COc1ccc2c(CNCc3cccs3)c(C(=O)O)n(Cc3ccccc3F)c2c1 | . | -11% | -28% | ? | . | .
COc1ccc(Nc2ncnc3onc(-c4ccc(Cl)cc4)c23)cc1Cl | . | -5% | 16µM* | 18µM* | . | .
COc1ccc(-c2csc(Nc3ccccc3)n2)cc1 | ? | ? | ? | ? | ? | -56*
O=C(Cn1cccc1-c1nc(-c2ccc3c(c2)OCO3)no1)NCCc1ccccc1 | . | 36% | . | . | . | .
O=[N+]([O-])C(=C(Sc1ccccc1)Sc1ccccc1)/C(Cl)=C(/Cl)Br | . | -1% | . | . | . | .
COc1ccc(C(=O)Cn2nnc(-c3ccccc3NC(=O)c3ccco3)n2)cc1 | 8% | 0% | 8.2µM* | ? | 1% | -11
Cc1ccc(-n2ncc(C(=O)N3CCN(c4cccc(C)c4C)CC3)c2C2CCNCC2)c(C)c1 | . | 1% | 16µM* | 8.2µM* | . | .
CC1CC(C)CN(C(=O)c2ccc(CSc3nc4ccncc4[nH]3)cc2)C1 (configuration not stated) | 13% | 4% | 12µM* | ? | -1% | 3
C=CCc1ccccc1OCC(O)CN1CCN(Cc2ccc3c(c2)OCO3)CC1 (configuration not stated) | -19% | ? | ? | 16µM*! | -24% | -20
O=C(NCCc1nc2ccccc2[nH]1)c1cccc(N2CCCN(Cc3ccccc3F)C2=O)c1 | . | -4% | . | . | . | .
COCCCNC(=O)CCC[C@@H]1[C@H]2CCCN3CCC[C@@H](CN1C(=O)c1cccnc1)[C@@H]23 | . | 30% | . | . | . | .
CN(C)c1ccc(/C=C/CNC[C@H]2O[C@@H](n3ccc(N)nc3=O)[C@H](O)[C@@H]2O)cc1 | 2% | -21% | -14% | 9% | 2% | -11
Cc1cc(C)nc(/N=C(\N)Nc2ccc(S(=O)(=O)O)cc2)n1 | 13% | -2% | 8% | 0% | 6% | 34
CC(NC(=O)Nc1ccc(Cl)cc1)C(c1cccs1)N1CCOCC1 (configuration not stated) | ? | 0%[57.4 µM] | ? | ? | ? | -4
O=C(Nc1ccc(S(=O)(=O)Nc2cnc3ccccc3n2)cc1)c1ccc(Oc2ccccc2)cc1 | . | 6% | . | . | . | .
